# Data as given in the supplement of paper PMC5662767.
# Where a name gives a salt, the structure may show the parent alone.
# Test system: Drosophila S2 cl14 SmoIP sensor cells
# Test: normalized SmoIP GFP fluorescence (untreated unstimulated = 0%, untreated Hh-stimulated = 100%); higher = more Smo activation sensor fluorescence
# Conditions: stimulation: Hh conditioned medium (+Hh); compound concentration: 2 uM; 24 h
# 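Also: flow cytometry read-out as median GFP intensity of gated cells, compounds added 30 min before Hh-conditioned or mock medium, mock-treated cells serving as unstimulated baseline.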
row,Structure (SMILES),normalized SmoIP GFP fluorescence [%]
1,CN(C)CC(c1ccc(O)cc1)C1(O)CCCCC1 (stereo not drawn) [desvenlafaxine],105
2,CNC(=O)c1cc(COc2nnc(Nc3ccc(Cl)cc3)c3ccoc23)ccn1 [Telatinib-BAY-57-9352],104
3,CC[C@H]1OC(=O)[C@H](C)[C@@H](O[C@H]2C[C@@](C)(OC)[C@@H](O)[C@H](C)O2)[C@H](C)[C@@H](O[C@@H]2O[C@H](C)C[C@H](N(C)C)[C@H]2O)[C@](C)(OC)C[C@@H](C)C(=O)[C@H](C)[C@@H](O)[C@]1(C)O [clarithromycin],147
4,C=CCn1c(=O)c2cnc(Nc3ccc(N4CCN(C)CC4)cc3)nc2n1-c1cccc(C(C)(C)O)n1,58.7
5,OCCOCCN1CCN(C2=Nc3ccccc3Sc3ccccc32)CC1 [Quetiapine-fumarate(Seroquel)],106
6,"CO[C@H]1/C=C\C=C(/C)C(=O)NC2=CC(=O)C(NCCN(C)C)=C(C[C@@H](C)C[C@H](OC)[C@H](O)[C@@H](C)/C=C(\C)[C@@H]1OC(N)=O)C2=O [17-DMAG,Hydrochloride-Salt]",219
7,CCOC(=O)c1ccc(N2NC(=O)C(=Cc3ccc([N+](=O)[O-])o3)C2=O)cc1,119
8,O=C1[C@H](Cc2ccc(O)cc2)N2C(=O)CCN(C(=O)NCc3ccccc3)[C@H]2CN1Cc1cccc2ccccc12,125
9,CO[C@@H](C(=O)N1Cc2[nH]nc(NC(=O)c3ccc(N4CCN(C)CC4)cc3)c2C1)c1ccccc1,122
10,CCCCc1nc(Cl)c(CO)n1Cc1ccc(-c2ccccc2-c2nnn[nH]2)cc1 [losartan-potassium],90.8
11,C=CC(=O)Nc1cccc(Nc2nc(Nc3ccc(Oc4ccnc(C(=O)NC)c4)cc3)ncc2F)c1,116
12,CC(C)C[C@H](NC(=O)[C@H]1O[C@@H]1C(=O)O)C(=O)NCCCCN=C(N)N,129
13,NS(=O)(=O)C#Cc1ccccc1 [pifithrin-u],103
14,CCN(CC)CC#CCOC(=O)C(O)(c1ccccc1)C1CCCCC1 (stereo not drawn) [oxybutynin-chloride],108
15,O=C(NC1CCOCC1)c1ccc(-c2cc(-c3c[nH]nc3-c3ccccn3)ccn2)cc1,168
16,CN1CCc2nc(C(=O)N[C@@H]3C[C@@H](C(=O)N(C)C)CC[C@@H]3NC(=O)C(=O)Nc3ccc(Cl)cn3)sc2C1 [edoxaban],106
17,O=c1oc2cc(O)ccc2s1 [tioxolone],169
18,Cc1c(C(=O)NN2CCCCC2)nn(-c2ccc(Cl)cc2Cl)c1-c1ccc(Cl)cc1,107
19,Fc1ccc([C@@H]2CCNC[C@H]2COc2ccc3c(c2)OCO3)cc1 [paroxetine-hcl],103

row,Structure (SMILES),normalized SmoIP GFP fluorescence [%]
1,CN1CCN(CCCN2c3ccccc3Sc3ccc(C(F)(F)F)cc32)CC1 [trifluoperazine-dihydrochloride],108
2,CCN1CCN(c2ccc(Nc3cc(N(C)C(=O)Nc4c(Cl)c(OC)cc(OC)c4Cl)ncn3)cc2)CC1,111
3,NC(=O)[C@@H](CCC(F)(F)F)N(Cc1ccc(-c2ncon2)cc1F)S(=O)(=O)c1ccc(Cl)cc1,116
4,c1ccc2c(CC3=NCCN3)cccc2c1 [Naphazoline-hydrochloride-Naphcon],118
5,O=C(NCc1ccccc1)c1csc(Nc2ccncn2)n1 [Thiazovivin],72.7
6,CCc1cccc(CC)c1NC(=O)N1Cc2[nH]nc(NC(=O)c3ccc(N4CCN(C)CC4)cc3)c2C1,121
7,CC(C)c1cc(C(=O)N2Cc3ccc(CN4CCN(C)CC4)cc3C2)c(O)cc1O,107
8,Nc1cc(F)ccc1NC(=O)/C=C/c1cnn(C/C=C/c2ccccc2)c1 [rgfp966],112
9,C[C@H](NC(=O)Cc1cc(F)cc(F)c1)C(=O)N[C@H](C(=O)OC(C)(C)C)c1ccccc1,146
10,CC(=O)c1c(C)c2cnc(Nc3ccc(N4CCNCC4)cn3)nc2n(C2CCCC2)c1=O,150
11,O=C(NS(=O)(=O)c1ccc(Br)s1)c1ccc(Cl)cc1Cl [tasisulam],104
12,CC(=O)Oc1ccccc1C(=O)O [aspirin-acetylsalicylic-acid],101
13,Clc1ccc2nsnc2c1NC1=NCCN1 [Tizanidine-hydrochloride],105
14,CC[C@H](Nc1ncnc2[nH]cnc12)c1nc2cccc(F)c2c(=O)n1-c1ccccc1,126
15,Cn1cc(C2=C(c3ccc(Cl)cc3Cl)C(=O)NC2=O)c2ccccc21,115
16,CCCc1cc(C)[nH]c(=O)c1CNC(=O)c1cc(-c2ccc(N3CCN(C(C)C)CC3)nc2)cc2c1cnn2C(C)C,116
17,Cc1ccc(C(=O)c2cc(O)c(O)c([N+](=O)[O-])c2)cc1 [tolcapone],108
18,O=C(Nc1ccccc1)Nc1ccc(-c2ccc(C(=O)[C@@H]3CCC[C@H]3C(=O)O)cc2)cc1,128
19,O=C(O)CCCCC(CCSCc1ccccc1)SCc1ccccc1 (stereo not drawn),112
